# In PubChem BioAssay AID1347145 (National Center for Advancing Translational Sciences (NCATS), 2019):
# Inconclusive results are not listed. Where a call stands in place of a potency, no number is given. Activity calls are given as the source filed them. Calls follow the shape of the dose curve; as a rule, active = well fitted inhibition curve with a large enough effect; inconclusive = small, poorly fitted or top-dose-only effect; inactive = no such curve, though single readings can be large or run the other way.
# Biological target: N-terminal Xaa-Pro-Lys N-methyltransferase 1 (Homo sapiens) (UniProt Q9BV86)
# Test: qHTS Assay for Inhibitors of N-terminal methyltransferase 1 (NTMT1): MTaseGlo Assay Confirmatory Screen, Round 1
# Details: Recombinant NTMT1, MTase-Glo SAH luminescence; series mostly up to 57.1 µM
# How it was run: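 Luminescence from MTase-Glo conversion of SAH to ATP measured activity after a 30 min RT reaction with 1 µM SPKRIA substrate, 100 µM SAM and 125 nM enzyme. Normalization used no-enzyme and DMSO controls, followed by Hill fitting.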
# Potency is read from the fitted curve at half-maximal effect.
# Chain of N-terminal Xaa-Pro-Lys N-methyltransferase 1 (Homo sapiens) (Q9BV86 whole entry, looked up): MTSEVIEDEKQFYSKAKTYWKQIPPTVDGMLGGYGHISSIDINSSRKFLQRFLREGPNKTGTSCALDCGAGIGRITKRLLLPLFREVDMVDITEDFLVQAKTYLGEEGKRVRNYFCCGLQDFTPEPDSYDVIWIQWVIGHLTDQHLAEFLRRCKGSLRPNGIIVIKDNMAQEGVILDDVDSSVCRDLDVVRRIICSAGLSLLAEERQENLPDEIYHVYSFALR
row,SMILES,Potency
1,COc1cc2c(NC3CCN(C)CC3)nc(N3CCCN(C)CC3)nc2cc1OCCN(C)CCN(C)C,inactive
2,CNC(=O)[C@H]1O[C@H](n2cnc3c(NCc4cccc(I)c4)nc(Cl)nc32)[C@@H](O)[C@@H]1O,inactive
3,CCNc1nc(N2CCCN(C)CC2)nc2cc(OC)c(OC)cc12,inactive
4,OCC1OC(n2cnc3c(=S)nc[nH]c32)C(O)C1O (configuration not stated),inactive
5,CO[C@@H]1[C@@H]2OP(=O)(O)OC[C@H]2O[C@H]1n1c(Sc2ccc(Cl)cc2)nc2c(N)ncnc21,inactive
6,CC[C@H](C)n1cc(C)c2c(C(=O)NCc3c(C)cc(C)[nH]c3=O)cc(-c3ccc(N4CCNCC4)nc3)cc21,inactive
7,Nc1ncnc2c1ncn2C1O[C@H](COP(=O)(O)O)[C@@H](O)[C@H]1O (some centres not stated),inactive
8,CNc1ncnc2c1ncn2[C@@H]1O[C@H](CO)[C@@H](O)[C@@H]1O,inactive
9,C/C(=C\CNc1ncnc2c1ncn2[C@@H]1O[C@H](CO)[C@@H](O)[C@H]1O)CO,inactive
10,Nc1ncnc2c1ncn2[C@@H]1O[C@H](COP(=O)(O)OP(=O)(O)O)[C@@H](O)[C@H]1O,inactive
11,COc1cc2nc(N3CCN(C)CC3)nc(NCCCN(C)C)c2cc1OC,inactive
12,CSCC1OC(n2cnc3c(N)ncnc32)C(O)C1O (configuration not stated),inactive
13,Nc1ncnc2c1ncn2[C@@H]1O[C@H](CO)[C@@H](O)[C@@H]1O,inactive
14,CNc1nc(N2CCN(C)CC2)nc2cc(OC)c(OC)cc12,inactive
15,OC[C@H]1O[C@@H](n2cnc3c(NC4CCCC4)ncnc32)[C@H](O)C1O (some centres not stated),inactive
16,COc1cc2c(NC3CCN(C(C)C)CC3)nc(N3CCC(F)(F)CC3)nc2cc1OCCCN1CCCCC1,inactive
17,COc1cc2nc(N3CCOCC3)nc(NC3CCN(C)CC3)c2cc1OC,inactive
18,Cc1cc2nc3c(=O)[nH]c(=O)nc-3n(C[C@H](O)[C@H](O)[C@H](O)COP(=O)(O)OP(=O)(O)OC[C@H]3O[C@@H](n4cnc5c(N)ncnc54)[C@H](O)[C@H]3O)c2cc1C,inactive
19,COc1cc2c(NC3CCN(C(C)C)CC3)nc(N3CCCN(C)CC3)nc2cc1OCCOCCN1CCCC1,inactive

row,SMILES,Potency
1,CCCCC#Cc1nc(NC)c2ncn([C@@H]3O[C@@H](CO)[C@H](O)[C@H]3O)c2n1,inactive
2,COc1cc2c(NC3CCN(C)CC3)nc(N3CCCN(C)CC3)nc2cc1OCCCN(C)C,inactive
3,COc1cc2c(NC3CCN(C(C)C)CC3)nc(N3CCCN(C)CC3)nc2cc1OCCCN1CCCC1,inactive
4,OC[C@H]1O[C@H](n2cnc3c(NC4CCCC4)nc(Cl)nc32)[C@@H](O)[C@@H]1O,inactive
5,Nc1ncnc2c1ncn2[C@@H]1O[C@H](CSCC[C@H](N)C(=O)O)[C@@H](O)[C@H]1O,inactive
6,COc1cc2c(NC3CCN(C(C)C)CC3)nc(N3CCC(N4CCCC4)CC3)nc2cc1OCCCN1CCCCC1,inactive
7,Nc1ncnc2c1ncn2[C@@H]1O[C@@H](CO)[C@H](O)[C@H]1O,inactive
8,COc1cc2nc(N3CCN(C)CC3)nc(NC(C)C)c2cc1OC,inactive
9,COc1cc2nc(N3CCCCC3)nc(NC3CCN(Cc4ccccc4)CC3)c2cc1OC,inactive
10,COc1cc2c(NC3CCN(C)CC3)cc(N3CCCCN(C)CC3)cc2cc1OCCOCCN(C)C,inactive
11,COc1cc2c(NC3CCN(C)CC3)nc(N3CCCN(C)CC3)nc2cc1OCC1CCNCC1,inactive
12,NCCNC(=O)Cc1ccc(NC(=O)Cc2ccc(Nc3ncnc4c3ncn4[C@@H]3O[C@H](CO)[C@@H](O)[C@H]3O)cc2)cc1,inactive
13,COc1cc2nc(N3CCCN(C)CC3)nc(NC3CCN(C)C3)c2cc1OC (configuration not stated),inactive
14,OC[C@H]1O[C@@H](n2cnc3c(NC4CCCCC4)ncnc32)[C@H](O)[C@@H]1O,inactive
15,COc1cc2nc(N3CCN(C)CC3)nc(NC3CC3)c2cc1OC,inactive
16,Nc1nc(Cl)nc2c1ncn2[C@H]1C[C@H](O)[C@@H](CO)O1,inactive
17,C[C@@H](Cc1ccccc1)Nc1ncnc2c1ncn2[C@@H]1O[C@H](CO)[C@@H](O)[C@H]1O,inactive
18,Nc1ccnc2c1ncn2[C@@H]1O[C@H](CO)[C@@H](O)[C@H]1O,17.2 µM (active)
